Among the data in PubChem BioAssay (NCI) are growth values, retold here.

This is part of a sample that, as a whole, favours compounds with a hit. Of some 83,000 tested, about 20% had one in any assay.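 Single-dose data. Exposure time 48 hours. Values below 10 considered active.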 Unmarked numbers belong to inactive results. Activity calls are given as the source filed them.

What all share (test): NCI-60 one-dose screen, 48 h (100 = growth as untreated, 0 = no growth, -100 = all killed)
Holding throughout (conditions): 10 µM unless noted

Assay [1] has as its system NCI-H23 lung.
Assay [2] has as its system NCI-H226 lung.
Assay [3] concerns NCI-H322M lung.
For assay [4], the system named is HOP-62 NSCLC.
The subject of assay [5] is NCI-H460 lung.
The test system of assay [6] is HOP-92 NSCLC.
For assay [7], the system named is NCI-H522 lung.
Assay [8] deals with A549/ATCC NSCLC.
Assay [9] concerns 786-0 renal.
The test system of assay [10] is COLO 205 colon.

Regarding `COC(=O)c1c2c(n3ccccc13)C(=O)c1ccccc1C2=O`, the growth in assay [1] was 44.9%; in [2], 73.8%; in [3], 23.5%; in assay [4] it was 68.7%; in assay [5], 1.15% (active); in assay [6] it was 77.8%. The growth in [7] was 54.4%; in [8], -49.1% (active); in assay [9] it was 71.5%; in assay [10], 28.1%.

Take `C/C=C(/C)n1cnc2c(Nc3ccccn3)nc(Cl)nc21`: the growth in [1] was 102%; in assay [2], 102%; in assay [3], 99.3%; in assay [4], 102%; in [5], 103%; in assay [6], 99.9%. Moreover, the growth is 87.1% in assay [7], 104% in assay [8], 101% in assay [9] and 114% in assay [10].

As for `N#CC1=C(N)Oc2ccc3ccccc3c2C1c1ccc([N+](=O)[O-])cc1` (stereo not given), the growth is 78.2% in assay [1]; 87.4% in [2]; 89.3% in assay [3]; 81.8% in [4]; 93.3% in assay [5]; 121% in assay [6]. The growth was 73.5% in assay [7], 93.7% in assay [8], 88.1% in assay [9] and 102% in assay [10].

Consider `CCN1C(=O)N(CC)C2C1N=C(SCc1ccc(Cl)cc1)N2/N=C/C=C/c1ccccc1OC` (stereo not given), for which the growth was 78.2% in assay [1]; 75% in assay [2]; 97.1% in assay [3]; 70% in assay [4]; 85.6% in assay [5]; 50.6% in assay [6]. For the same compound, the growth was 34.1% in assay [7], 53.7% in assay [8], 86.2% in assay [9] and 59.7% in [10].

For `O=C1NC(=O)/C(=C/c2c(-c3ccccc3)nc3sc(COc4ccccc4)nn23)S1`, the growth in assay [1] is 86%; in [2] it was 93.5%; in assay [3] it was 96%; in assay [4], 102%; in assay [5], 102%; in assay [6] it was 66.4%. The growth in assay [7] is 83.6%; in assay [8], 96.6%; in assay [9], 81.6%; in [10], 132%.

Take `C=C(C)[C@@H]1CCC[C@]2(C(=O)O)CC[C@]3(C)[C@@H](CC[C@@H]4[C@@]5(C)C/C(=C/c6ccncc6)C(=O)C(C)(C)[C@@H]5CC[C@]43C)[C@@H]12`: the growth was 20.9% in assay [1]; 36.1% in assay [2]; 26.3% in assay [3]; 50.4% in [4]; 5.65% (active) in assay [5]; 57.2% in assay [6]. For the same compound, the growth was 16.6% in assay [7], 16.3% in [8], 39.8% in assay [9] and 6.51% (active) in assay [10].

For the compound `Cc1cc(Nc2ccc(C(=O)N3CCCC3)cc2)nc(NCCCNc2ccnc3cc(Cl)ccc23)n1`, the growth is 87.8% in [1]; 105% in assay [2]; 85.8% in assay [3]; 81.2% in [4]; 59.4% in [5]; 90.5% in [6]. Besides, the growth in [7] is 65.6%; in assay [8], 104%; in [9], 87.9%; in [10], 76.5%.

As for `COc1cc(-c2nc3sccn3c2-c2ccnc(NCCNS(=O)(=O)c3ccc(Cl)cc3)n2)ccc1F`, the growth was 18.7% in [1]; 8.63% (active) in assay [2]; 70.4% in assay [3]; 34.7% in assay [4]; 42.2% in assay [5]; 78.8% in [6]. For the same compound, the growth in assay [7] is 1.16% (active); in [8], 30%; in [9] it was 61.8%; in [10], 33.8%.

For `Cc1nn(-c2ccccc2)c(N)c1N=C1NC(=O)/C(=C/c2ccc(Br)cc2)S1`, the growth was 75.8% in assay [1]; 78.4% in assay [2]; 83.5% in [3]; 59.6% in [4]; 93.1% in assay [5]; 65.6% in assay [6]. For the same compound, the growth in assay [7] was 85.4%; in assay [8], 74.3%; in [9] it was 94.6%; in assay [10], 101%.

As to `Nc1ncnc2c1N=C(c1ccc3c(c1)OCO3)CC(c1cccc(Nc3ccnc4cc(C(F)(F)F)ccc34)c1)N2` (stereo not given), the growth is 84.2% in assay [1]; 78.1% in [2]; 94.3% in [3]; 84.5% in assay [4]; 90.7% in assay [5]; 53.8% in assay [6]. Also, the growth was 73.6% in assay [7], 68.6% in assay [8], 82.5% in assay [9] and 115% in assay [10].

`Cc1ccc(/C=C/C(=O)c2ccc(-n3cc(CN4CCN(c5cc6c(cc5F)c(=O)c(C(=O)O)cn6C5CC5)CC4)nn3)cc2)cc1`: the growth in assay [1] is 81.5%; in assay [2] it was 84.6%; in assay [3], 94.3%; in assay [4], 81.3%; in assay [5], 89.7%; in [6], 76.2%. The growth was 88.6% in [7], 93.5% in [8], 64.9% in [9] and 101% in assay [10].

Take `CCCn1nc(C(=O)N(C)Cc2ccccc2)c2c1CCC(N1CCc3ccccc31)C2` (stereo not given): the growth is 97.9% in assay [1]; 97.9% in assay [2]; 101% in assay [3]; 103% in [4]; 112% in assay [5]; 90.7% in assay [6]. In addition, the growth in [7] is 86.5%; in assay [8], 93%; in [9], 95.2%; in assay [10] it was 117%.

On to `COc1ccc2c(c1)c(-c1nc(-c3c[nH]c4ncccc34)cs1)cn2CCCN1CCOCC1`, for which the growth in [1] is 56.6%; in assay [2], 45.4%; in [3], 42.1%; in assay [4] it was 28.9%; in assay [5], 25.7%; in [6] it was 27.9%. Also, the growth in [7] is 26.3%; in [8], 42%; in assay [9], -24.3% (active); in assay [10] it was -38.5% (active).

In the case of `CN1CCN(CCOc2ccc(-c3cnc4c(-c5ccc(F)cc5)cnn4c3)cc2)CC1`, the growth is 67% in assay [1]; 104% in assay [2]; 75% in assay [3]; 72.6% in assay [4]; -1.23% (active) in assay [5]; 54.9% in assay [6]. Further, the growth in assay [7] was 64.1%; in [8] it was 27.3%; in [9], 60.3%; in assay [10], -51.7% (active).

For `CCN1CCN(CCNc2nccc(-c3c(-c4ccc(F)c(OC)c4)nc4sccn34)n2)S1(=O)=O`, the growth in assay [1] is 78.2%; in [2], 109%; in assay [3], 83.4%; in assay [4], 87.7%; in assay [5], 56.1%; in assay [6] it was 54.4%. Also, the growth in [7] is 63%; in assay [8], 73.3%; in assay [9], 102%; in [10], 62.3%.

Turning to `O=C(/C=C/C12c3ccccc3C(c3ccccc31)C1C(=O)NC(=O)C12)c1ccc(Br)cc1` (stereo not given), the growth is 50% in assay [1]; 94.4% in [2]; 55.8% in assay [3]; 56.3% in assay [4]; 34.6% in assay [5]; 74.5% in assay [6]. For the same compound, the growth was 47.1% in assay [7], 50.2% in [8], 69.2% in [9] and 58.8% in assay [10].

As to `CC1=CCC(OC(=O)C(C)(C)CC(O)(C(C)O)C(O)C2(C)C=CC(Cc3ccc(C(C)C)cc3)(C(C)C)CC2)(C(C)C)CC1` (stereo not given), the growth in [1] was 95.6%; in [2], 92.3%; in assay [3] it was 93.7%; in [4], 99.2%; in assay [5], 103%; in assay [6], 84.9%. In addition, the growth in [7] is 91.2%; in assay [8] it was 98.5%; in assay [9], 99.9%; in assay [10] it was 103%.

For `CCOC(=O)c1c(C)nc2ccccc2c1/C=C/c1cccs1`, the growth in [1] was 57.6%; in assay [2], 72.4%; in [3] it was 89.1%; in [4], 84.7%; in assay [5] it was 85.2%; in assay [6] it was 68.6%. The growth is 57% in [7], 64.9% in assay [8], 89.7% in [9] and 84.5% in assay [10].

With `O=C(O)/C=C/C(=O)Nc1cccc(Cn2nnc3cc(Cl)c(Cl)cc32)c1`, the growth in assay [1] was 97.3%; in assay [2], 89.8%; in [3], 101%; in assay [4] it was 98.4%; in assay [5], 105%; in assay [6], 97.5%. For the same compound, the growth in assay [7] is 96.2%; in [8] it was 102%; in assay [9], 99.7%; in assay [10], 112%.

Take `Cn1cc(-c2ccc(-c3cn(C)c4ccc(Cl)cc34)[nH]2)c2cc(Cl)ccc21`: the growth in [1] was 10.9%; in [2], 6.47% (active); in assay [3], 41.4%; in [4], 9.58% (active); in [5] it was -60.2% (active); in assay [6] it was -36% (active). The growth in assay [7] was -33.8% (active); in assay [8], -48.3% (active); in assay [9] it was 41%; in assay [10], -91.5% (active).

Take `Cc1c2cccnc2c(C)c2c1c1cc(CO)ccc1n2C`: the growth in assay [1] was 30.6%; in [2], -33.4% (active); in assay [3], 26.8%; in [4], 30.5%; in assay [5], 0.162% (active); in assay [6] it was 32.9%. Further, the growth in assay [7] was 30.3%; in assay [8], 20.9%; in [9] it was 22.6%; in assay [10], 19.1%.
